# Experimental data from PubChem BioAssay (NCATS).
# Results filed as inconclusive are left out. Entries that show only a call come without a potency. Values without a mark were called inactive. Calls of active or inactive are those of the source. The call rests on the fitted dose curve; in most records, active means well fitted curve in the direction sought with a large enough effect; inconclusive means small, poorly fitted or top-dose-only effect, or another doubt; inactive means no such curve, though single readings can be large; an effect the other way counts as inactive or inconclusive.
# Legend:
# [1] = tested on: OV90; assay: Primary qHTS to identify gynecologic anti-cancer compounds using libraries of approved drugs and bioactive compounds (AID 1345084); settings: Gynecologic cancer cell panel viability, ATPlite luminescence, 48 h; series mostly up to 57.5 µM; further: nearly all actives have a fitted effect of over 55% in size; further: potency means the concentration at half of the fitted maximal effect
# Procedure, shortened: (§1)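 Cells, 1,000 per well, were allowed to settle for 16 h at 37 C before compound addition. Five concentrations were tested for 48 h, and viability was read by ATPlite luminescence after 15 min at room temperature.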
# [2] = tested on: PA-1; assay: as above; settings: Gynecologic cancer cell panel viability, ATPlite luminescence, 48 h; series mostly up to 57.5 µM
# Procedure, shortened: as §1
# [3] = tested on: SKOV3; assay: as above; settings: Gynecologic cancer cell panel viability, ATPlite luminescence, 48 h; series mostly up to 57.5 µM
# Procedure, shortened: as §1
# [4] = tested on: Tov-21-G; assay: as above; settings: Gynecologic cancer cell panel viability, ATPlite luminescence, 48 h; series mostly up to 57.5 µM
# Procedure, shortened: as §1
# [5] = tested on: Tov112D; assay: as above; settings: Gynecologic cancer cell panel viability, ATPlite luminescence, 48 h; series mostly up to 57.5 µM
# Procedure, shortened: as §1
# [6] = qHTS assay to identify inhibitors of the type 1 interferon - major histocompatibility complex class I in skeletal muscle: Counter screen cell viability and HiBit confirmation (AID 1347412); settings: iHSKM muscle cells + IFN-b, HiBiT or CellTiter-Glo, 24 h; for Potency: HiBiT; for activity change, negative = inhibition: Viability, at 45.9 µM (top of the series); further: potency means the concentration at half of the fitted maximal effect; on all read-outs here: nearly all actives have a fitted effect of over 60% in size
# Procedure, shortened: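 HLA-B*08:01–HiBiT knock-in immortalized human myoblasts (C25cl48) stimulated with 4.0 ng/ml human IFN-beta and dosed with compound in a 12-point 1:3 titration (top final 46 uM). After 24 hrs at 37 C, HiBiT lytic luminescence or CellTiter Glo ATP read out.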
# [7] = Drug repurposing screens with cells derived from glioblastoma tumor samples (AID 1345199); settings: GBM patient neurospheres viability, ATP luminescence, 48 h; further: nearly all actives have a fitted effect of over 40% in size
# Procedure, shortened: (§2)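 Four patient lines of CD133+ GBM neurospheres were screened at several concentrations; hits were retested in those lines plus three slower-growing GBM lines, using 48-hour treatment and ATP-based viability.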
# [8] = tested on: astro; assay: as above; settings: viability, ATP luminescence, 48 h; series mostly up to 45.9 µM
# Procedure, shortened: as §2
# [9] = at 45.9 µM (top of the series), tumour line B
# [10] = at 45.9 µM (top of the series), tumour line D
# [11] = at 46.1 µM (top of the series), tumour line C
compound,measurement,setting,value
C1Cc2[nH]nc(-c3nn[nH]n3)c2C1,Potency,[1],inactive
same,Potency,[2],inactive
same,Potency,[3],inactive
same,Potency,[4],inactive
same,Potency,[5],inactive
Nc1ncnc2c1c(-c1cnc3[nH]ccc3c1)nn2C1CCCC1,Potency,[1],5.01 µM (active)
same,Potency,[2],8.91 µM (active)
same,Potency,[4],6.31 µM (active)
same,Potency,[5],5.01 µM (active)
same,Potency,[6],2.22 µM (active)
COc1cc(C(=O)NS(=O)(=O)c2ccccc2C)ccc1Cc1cn(C)c2ccc(NC(=O)OC3CCCC3)cc12,Potency,[1],inactive
same,Potency,[2],inactive
same,Potency,[3],inactive
same,Potency,[4],inactive
same,Potency,[5],inactive
same,"activity, negative = cell killing",[7]; [9],-14.2%
same,"activity, negative = cell killing",[7]; [10],-15.9%
same,"activity, negative = cell killing",[7]; [11],5.07%
same,Potency,[8],inactive
COc1cc2c(NC3CCN(C(C)C)CC3)nc(C3CCCCC3)nc2cc1OCCCN1CCCC1,Potency,[1],11.2 µM (active)
same,Potency,[2],31.6 µM (active)
same,Potency,[3],12.6 µM (active)
same,Potency,[5],22.4 µM (active)
O=C(Nc1cn[nH]c1-c1nc2ccc(CN3CCOCC3)cc2[nH]1)NC1CC1,Potency,[1],11.2 µM (active)
same,Potency,[2],8.91 µM (active)
same,Potency,[3],10 µM (active)
same,Potency,[4],2.24 µM (active)
same,Potency,[5],11.2 µM (active)
same,Potency,[6],1.98 µM (active)
same,"activity change, negative = inhibition",[6],61.5%
CC(C)c1cc(C(=O)N2Cc3ccc(CN4CCN(C)CC4)cc3C2)c(O)cc1O,Potency,[1],0.501 µM (active)
same,Potency,[2],0.501 µM (active)
same,Potency,[4],0.355 µM (active)
CC1(O)CC(c2nc(-c3ccc4ccc(-c5ccccc5)nc4c3)c3c(N)nccn23)C1 (stereo unspecified),Potency,[1],inactive
same,Potency,[2],inactive
same,Potency,[3],inactive
same,Potency,[4],inactive
same,Potency,[5],inactive
same,"activity change, negative = inhibition",[6],-13.8%
CC(=O)SC[C@@H](C)C(=O)N1CCC[C@H]1C(=O)N[C@@H](Cc1ccccc1)C(=O)O,Potency,[1],inactive
same,Potency,[2],inactive
same,Potency,[4],inactive
same,Potency,[5],inactive
same,"activity, negative = cell killing",[7]; [9],-6.65%
same,"activity, negative = cell killing",[7]; [10],2.25%
same,"activity, negative = cell killing",[7]; [11],-6.2%
same,Potency,[8],inactive
O=c1c2ccccc2nc2n1CCc1c-2[nH]c2ccccc12,Potency,[1],inactive
same,Potency,[2],inactive
same,Potency,[4],inactive
same,Potency,[5],inactive
Cc1cc(Nc2ncnc3ccc(-c4ccc(CNCCS(C)(=O)=O)o4)cc23)ccc1Oc1ccn2ncnc2c1,Potency,[1],inactive
same,Potency,[2],inactive
same,Potency,[3],inactive
same,Potency,[4],inactive
same,Potency,[5],inactive
Cc1ccc2nc(NC(=O)CSc3nc4c(c(=O)n3-c3ccccc3)SCC4)sc2c1,Potency,[1],inactive
same,Potency,[2],inactive
same,Potency,[4],inactive
same,Potency,[5],inactive
Nc1ccccc1NC(=O)c1ccc(CNC(=O)OCc2cccnc2)cc1,Potency,[1],0.631 µM (active)
same,Potency,[2],3.16 µM (active)
same,Potency,[4],8.91 µM (active)
CC(C)(O)c1cc2nc(-c3cnc(N)nc3)nc(N3CCOCC3)c2s1,Potency,[1],2.82 µM (active)
same,Potency,[2],8.91 µM (active)
same,Potency,[4],3.16 µM (active)
CN(C)c1nc(Cc2ccc(NC(=O)c3ccc4ccccc4c3)cc2)nc(Cl)c1CC(=O)O,Potency,[1],inactive
same,Potency,[2],inactive
same,Potency,[4],inactive
same,Potency,[5],inactive
O=C(Cc1ccc(-c2ccc(OCCN3CCOCC3)cc2)cn1)NCc1ccccc1,Potency,[1],2.82 µM (active)
same,Potency,[2],1.26 µM (active)
same,Potency,[4],2 µM (active)
same,Potency,[5],1 µM (active)
NC(=O)Nc1cc(-c2cccc(F)c2)sc1C(=O)N[C@H]1CCCNC1,Potency,[1],2.82 µM (active)
same,Potency,[2],2.82 µM (active)
same,Potency,[3],0.631 µM (active)
same,Potency,[5],1.78 µM (active)
same,Potency,[6],1.76 µM (active)
O=C(Nc1cc(C(F)(F)F)cc(C(F)(F)F)c1)c1cc(Cl)ccc1O,Potency,[1],8.91 µM (active)
same,Potency,[2],1.58 µM (active)
same,Potency,[3],3.55 µM (active)
same,Potency,[4],8.91 µM (active)
same,Potency,[5],3.55 µM (active)
same,Potency,[6],15.7 µM (active)
CNC(=O)c1ccccc1Nc1nc(Nc2ccc(N3CCOCC3)cc2OC)ncc1Cl,Potency,[1],1 µM (active)
same,Potency,[2],14.1 µM (active)
same,Potency,[3],11.2 µM (active)
same,Potency,[4],12.6 µM (active)
same,Potency,[6],1.4 µM (active)
CCc1cc2c(cc1N1CCC(N3CCOCC3)CC1)C(C)(C)c1[nH]c3cc(C#N)ccc3c1C2=O,Potency,[1],inactive
same,Potency,[2],inactive
same,Potency,[4],inactive
same,Potency,[5],inactive
COc1cccc(Nc2c(C(N)=O)cnc3c(C)cc(S(=O)(=O)c4cccc(C(=O)N(C)C)c4)cc23)c1,Potency,[1],inactive
same,Potency,[2],inactive
same,Potency,[3],inactive
same,Potency,[4],inactive
same,Potency,[5],inactive
CNC(=O)CN1CCC(Oc2cc3c(Nc4cccc(Cl)c4F)ncnc3cc2OC)CC1,Potency,[1],inactive
same,Potency,[2],inactive
same,Potency,[3],14.1 µM (active)
same,Potency,[5],inactive
COc1cc2c(Nc3ccc(NC(=O)c4ccccc4)cc3)ncnc2cc1OCCCN1CCOCC1,Potency,[1],25.1 µM (active)
same,Potency,[2],inactive
same,Potency,[3],11.2 µM (active)
same,Potency,[5],inactive
C=CC(=O)N1CCC[C@@H](n2nc(-c3ccc(Oc4ccccc4)cc3)c3c(N)ncnc32)C1,Potency,[1],inactive
same,Potency,[2],inactive
same,Potency,[4],inactive
same,Potency,[5],inactive
